This is a sample that favours compounds with a hit; in the whole collection about 8.7% have one here.
Vaccinia Venus: qHTS for Stage-Specific Inhibitors of Vaccinia Orthopoxvirus: Venus Reporter Primary qHTS; Vaccinia virus Venus reporter expression, fluorescence; AID 720580, 2013; Potency, µM (titrated, usually from 36.5 µM), for the others: at the highest dose activity change, negative = inhibition, hits mostly inhibitors; 0.46% of 330,000 active; calls by dose curve; tested in A549 cells; also: nearly all actives have a fitted effect of over 30% in size
Pf growth 48h: Primary qHTS for delayed death inhibitors of the malarial parasite plastid, 48 hour incubation. P. falciparum luciferase growth in erythrocytes, 48 h. Potency, µM (titrated, usually from 28.7 µM), without a hit: at the top dose activity change, negative = inhibition, actives largely listed as inhibitors. 5.9% of 310,000 active
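Firefly luciferase activity from engineered P. falciparum reports growth; inhibitors lower the luminescent signal. Cultures contained 2% hematocrit erythrocytes at 0.1% final parasitemia.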
Pf growth 96h: Primary qHTS for delayed death inhibitors of the malarial parasite plastid, 96 hour incubation | P. falciparum luciferase reporter growth, 96 h | Potency, µM (series often up to 28.7 µM), for the others: at the highest dose activity change, negative = inhibition, actives largely listed as inhibitors | 6.9% of 320,000 active | AID 504834, 2011
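P. falciparum expressing integrated firefly luciferase, in erythrocytes at 2% hematocrit, 0.05% parasitemia, incubated with compounds 96 h at 37 C, 5% CO2. Growth inhibition read as loss of luminescence; two-generation exposure targets delayed-death apicoplast inhibitors.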
Vaccinia mCherry: qHTS for Stage-Specific Inhibitors of Vaccinia Orthopoxvirus: mCherry Reporter Primary qHTS; Vaccinia virus mCherry reporter infection, fluorescence; AID 720579, 2013; Potency, µM (titrated, usually from 36.5 µM), for the others: at the highest dose activity change, negative = inhibition, most hits filed as inhibitors; 0.63% of 310,000 active; calls by dose curve; tested in A549 cells; also: nearly all actives have a fitted effect of over 35% in size
AMA1-RON2 inh: qHTS for Inhibitors of AMA1-RON; Towards Development of Antimalarial Drug Lead: Primary Screen. Potency, µM (titrated, usually from 58.2 µM), for inactives: top-dose activity change, negative = inhibition, usual class: inhibitors. AID 720542, 2013. 0.2% of 360,000 active. AlphaScreen AMA1-biotinylated RON2 peptide binding;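 also: 0% = vehicle wells and -100% = peptide control; nearly all actives have a fitted effect of over 45% in size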
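AMA1 (3D7) with his tag at 25 nM final met compounds first, then biotinylated RON2 peptide at 25 nM; detection used donor plus acceptor beads, 10 µg/mL apiece, read by AlphaScreen after 30 min at room temperature.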
* = called active by the depositor; [ ] = remark or other dose. Unless noted, calls follow the shape of the dose curve; as a rule, active = well fitted curve in the direction sought with a large enough effect; inconclusive = small, poorly fitted or top-dose-only effect, or another doubt; inactive = no such curve, though single readings can be large; an effect the other way counts as inactive or inconclusive. Unless noted, % is scaled to controls: 0 for no effect and ±100 for the full control effect; potency is read from the fitted curve at half-maximal effect.

CC(C)Cn1cnc2c1c(=O)n(CC(=O)NC(=O)NC(C)(C)C)c(=O)n2Cc1ccccc1 was read as Vaccinia Venus -9%, Pf growth 48h 2.9µM*, Pf growth 96h inconclusive, Vaccinia mCherry -6% and AMA1-RON2 inh -1%.
`CC(=O)N1CC=C2C(C#N)=C(N)C(C#N)(C#N)[C@H](c3ccoc3)[C@H]2C1` gave Pf growth 48h -9%, Pf growth 96h 53% and AMA1-RON2 inh 4%.
COc1ccc(CN2CC[C@H]3C=CCc4cccc(c43)C2)cc1 was read as Vaccinia Venus -3%, Pf growth 48h 3.7µM*, Pf growth 96h inconclusive, Vaccinia mCherry -9% and AMA1-RON2 inh inconclusive.
For CCCCNC(=O)CSc1nc2ccsc2c(=O)n1C1CCN(C(=O)OCC)CC1 the results were Pf growth 48h inconclusive, Pf growth 96h 2.1µM* and AMA1-RON2 inh -11%.
`CCc1nonc1NC(=O)COc1cc(C)c(Cl)c(C)c1` gave Pf growth 48h inconclusive, Pf growth 96h 11% and AMA1-RON2 inh -4%.
For COc1ccc(C2C(C(=O)Nc3cc(OC)c(OC)c(OC)c3)c3ccccc3C(=O)N2C)cc1OC (stereo unspecified) the results were Vaccinia Venus -17%, Pf growth 48h 12µM*, Pf growth 96h 51%, Vaccinia mCherry -3% and AMA1-RON2 inh -14%.
Screening CN1CCN(C(=O)c2cnn3c(C(F)(F)F)cc(-c4cccs4)nc23)CC1 returned Vaccinia Venus 2%, Pf growth 48h -14%, Pf growth 96h inconclusive, Vaccinia mCherry -7% and AMA1-RON2 inh -5%[11.6 µM].
Screening COc1ccc2c(c1)c(CC(=O)NCc1cc([N+](=O)[O-])ccc1O)c(C)n2C(=O)c1ccc(Cl)cc1 returned Vaccinia Venus -22%, Pf growth 48h inconclusive, Pf growth 96h 5.9µM*, Vaccinia mCherry -28% and AMA1-RON2 inh -7%.
Screening Cc1cccc(C(=O)Nc2ccccc2OCc2cc(=O)n3ccccc3n2)c1 returned Vaccinia Venus -13% and Vaccinia mCherry -26%.
Screening Cc1cc(NC(=O)CSc2nc3c(c(=O)n2-c2ccc(Br)cc2)SCC3)no1 returned Vaccinia Venus -13%, Pf growth 48h 7.4µM*, Pf growth 96h -23%, Vaccinia mCherry -8% and AMA1-RON2 inh 6%.
Screening Cn1cc(S(=O)(=O)N2CCOCC2)cc1C(=O)Nc1cccc(C#N)c1 returned Vaccinia Venus -2% and Vaccinia mCherry 5%.
Cc1ccc(Cn2c(CN3CCN(C(=O)c4ccco4)CC3)nc3c2c(=O)n(C)c(=O)n3C)cc1 was read as Pf growth 48h 2.1µM*, Pf growth 96h inconclusive and AMA1-RON2 inh -4%.
For C[C@H](NC(=O)c1ncn2c1c(=O)[nH]c1ccc(Br)cc12)c1ccccc1 the results were Vaccinia Venus 13µM*, Vaccinia mCherry inconclusive and AMA1-RON2 inh -6%.
For COc1ccc(-c2cc(C(=O)N3CC4(C)CC3CC(C)(C)C4)no2)cc1OC (stereo unspecified) the results were Vaccinia Venus -10%, Pf growth 48h 0.93µM*, Pf growth 96h inconclusive, Vaccinia mCherry -4% and AMA1-RON2 inh -17%.
For Cc1ccc(S(=O)(=O)N2CCC(C(=O)NC3CCCC3)CC2)cc1Cl the results were Vaccinia Venus -4%, Pf growth 48h inconclusive, Pf growth 96h 1.3µM*, Vaccinia mCherry -20% and AMA1-RON2 inh -1%.
For COc1ccc(NC(=O)CC2Nc3ccccc3NC2=O)cc1 (stereo unspecified) the results were Vaccinia Venus -4% and Vaccinia mCherry -4%.
CCCc1nnc(NC(=O)c2cc(=O)c3cc(Cl)ccc3o2)s1 was read as Vaccinia Venus 11% and Vaccinia mCherry 13%.
`CN(C)c1ccc(CNC(=O)C2CCN(c3nnc(-n4cccc4)s3)CC2)cc1` gave Vaccinia Venus -10% and Vaccinia mCherry -1%.
For CC(C)(C)n1nnnc1C(c1cccnc1)N1CCN(C2CCCCC2)CC1 (stereo unspecified) the results were Vaccinia Venus -4%, Pf growth 48h 12%, Pf growth 96h -2%, Vaccinia mCherry -12% and AMA1-RON2 inh 5%.
O=C(NCCCN1CCCC1)c1ccc2c(c1)N(Cc1ccccc1F)C(=O)c1ccccc1S2=O (stereo unspecified) was read as Vaccinia Venus 0%[7.34 µM], Pf growth 48h inconclusive, Pf growth 96h 1%, Vaccinia mCherry -16%[7.34 µM] and AMA1-RON2 inh 3%.
COC(=O)c1cc2oc(C)cc2n1Cc1ccc(C)cc1 was read as Vaccinia Venus -4% and Vaccinia mCherry inactive.
For CCCn1c(SCC(=O)Nc2ccc(NC(=O)CC)cc2)nc2c1c(=O)n(C)c(=O)n2C the results were Vaccinia Venus -10%, Pf growth 48h inconclusive, Pf growth 96h -3%, Vaccinia mCherry inactive and AMA1-RON2 inh 4%.
`COc1ccccc1CNC(=O)c1cc2sccc2n1Cc1ccc(Cl)cc1` gave Vaccinia Venus -4% and Vaccinia mCherry -7%.
Screening CCOC(=O)c1c(C)oc2nc(C)nc(NCCc3ccc(OCC)c(OCC)c3)c12 returned Vaccinia Venus -18% and Vaccinia mCherry inactive.
`COc1ccc(NC(=O)c2sc(SC)nc2N)cc1` gave Vaccinia Venus -22%, Pf growth 96h 81%, Vaccinia mCherry -24% and AMA1-RON2 inh -3%.
Cc1ccc2c(Br)cc(Br)c(O)c2n1 was read as Pf growth 48h 12µM* and Pf growth 96h 6.7µM*.
For COc1ccc(C(O)(CCC(C)C)C(CN2CCOCC2)c2ccc(Cl)cc2)cc1 (stereo unspecified) the results were Vaccinia Venus -15%, Pf growth 48h 1.7µM*, Pf growth 96h -24%, Vaccinia mCherry -10% and AMA1-RON2 inh -3%.
Screening COc1ccc(NC(=S)NC(NC(=O)c2cccc(Cl)c2)C(Cl)(Cl)Cl)c([N+](=O)[O-])c1 (stereo unspecified) returned Vaccinia Venus inconclusive, Pf growth 48h 3.3µM*, Pf growth 96h inconclusive, Vaccinia mCherry inconclusive and AMA1-RON2 inh 16%.

Screening data deposited in PubChem BioAssay by National Center for Advancing Translational Sciences (NCATS).
